# Measurements as given in PubChem BioAssay AID449762 (Southern Research Specialized Biocontainment Screening …, 2010).
# The campaign covered roughly 330,000 compounds. About 1,900 (0.58%) were called active. Another 4% or so got no clear call; they are omitted. A selection follows. Entries with a potency or affinity are not part of this list. Unmarked numbers belong to inactive results. Cut-off read from the data, not from the text of the source: inconclusive = inhibition above about 70% without an active follow-up result; inactive = below that.
# Assay: M. tuberculosis growth inhibition, HTS (AID 449762);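 note: bacterial growth assessed after seven days of incubation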
# Details: M. tuberculosis H37Rv growth inhibition, 7H9 media; at 25 µM; hits give high values
row,SMILES,inhibition [%]
1,O=C1CC2(CCCCC2)Oc2ccc(F)cc21,-0.1
2,NC(N)=N/N=C/c1ccccc1,-2.68
3,CCN(Cc1ccccc1)c1ccc(/C=N/NC(=S)NC(C)C)cc1,10.7
4,NC(N)=N/N=C/c1ccc(Br)cc1,10.5
5,CCN(Cc1ccccc1)c1ccc(/C=N/N2CCOCC2)cc1,11.3
6,COc1ccc(-c2oc3cccnc3c2C#CCO)cc1,5.48
7,CC(=O)N/C(=C\c1ccccc1)C(=O)N1CCOCC1,-6.38
8,CN(C)CCCN1c2ccc([N+](=O)[O-])cc2CCc2cc([N+](=O)[O-])ccc21,-1.94
9,CCOc1cc(/C=C\[N+](=O)[O-])ccc1OCC(=O)N1CCOCC1,3.95
10,COc1cc(/C=C/c2cccc[n+]2C)ccc1OCC(=O)Nc1ccccc1C,-9.56
11,COc1cccc(C(=O)c2c[nH]c(C(=O)NCCCN(C)C)c2)c1,-4.05
12,COCCn1c(CN2CCN(C(=O)c3ccco3)CC2)nc2c1c(=O)n(C)c(=O)n2C,13
13,CC(=O)c1ccc(OC(=O)COc2ccccc2)cc1,-5.04
14,NS(=O)(=O)c1ccc(NC(=O)CSc2ncnc3ccccc23)cc1,0.11
15,O=C(CSc1nnc(NC2CCCCC2)s1)Nc1ccc2c(c1)C(=O)c1ccccc1C2=O,4.12
16,CC(Sc1nnc(NC2CC2)s1)C(=O)Nc1ccc(S(N)(=O)=O)cc1 (stereo not given),8.95
17,CCN1CCN(c2nc3c(c(=O)[nH]c(=O)n3C)n2CCCc2ccccc2)CC1,-0.19
18,COc1cc(C(C)=O)ccc1OCC(O)CN1CCN(S(=O)(=O)c2ccccc2)CC1 (stereo not given),-10.5
19,CCOC(=O)c1cc(C)nc(SC)c1C#N,6.64
20,C#CCSc1nc(C)cc(C(=O)OCC)c1C#N,1.67
21,CCOC(=O)[C@@H]1[C@H]2COc3ccc(Br)cc3[C@@H]2N2C(=O)N(c3ccc(C)cc3)C(=O)[C@@]12C,-3.24
22,CN(Cc1cnn(C)c1)C(=O)CC1C(=O)NCCN1Cc1cccc(Oc2ccccc2)c1 (stereo not given),3.24
23,Cc1sc2nc(C(C)C)nc(SCC(=O)NC3CC3)c2c1C,0.27
24,Cc1c(C(=O)CN2CCCC(C)(C)C2)c2ccccc2n1C,5.6

row,SMILES,inhibition [%]
1,COc1cc(CNCCCN2CCOCC2)ccc1OCC(=O)Nc1cccc(C(F)(F)F)c1,0.14
2,CCOc1cc(CNCCCN2CCOCC2)ccc1OCC(=O)Nc1cccc2ccccc12,6.81
3,Cc1ccc(S(=O)(=O)N2CCOCC2)c(C)c1NS(C)(=O)=O,-0.81
4,CCN(C(=O)COc1cc(OC)ccc1C(C)=O)C1CCS(=O)(=O)C1 (stereo not given),0.77
5,CCc1noc(C)c1C(=O)NNC(=O)COc1cc(C)ccc1C,0.9
6,CCc1cccc(NC(=O)CCS(=O)(=O)c2cccc3nonc23)c1,57.8
7,Cc1ccc(NC(=O)CCS(=O)(=O)c2cccc3nonc23)cc1,13.6
8,O=c1c(/C=N/OCc2ccc(Cl)cc2Cl)c[nH]n1-c1cccc(Cl)n1,34.5
9,O=c1c(C=Nc2ccc(Cl)cc2)c[nH]n1-c1cccc(Cl)n1,0.34
10,Cc1nc2c(C(F)(F)F)cccc2c2c1CCS2,0.87
11,Cc1cccc(NC(=O)C2CCCN(S(=O)(=O)c3c(C)nn(C)c3C)C2)c1 (stereo not given),-8.6
12,O=Cc1ccccc1OS(=O)(=O)c1ccccc1,-6.41
13,O=C(Nc1ccccc1)c1ccccc1OS(=O)(=O)c1ccccc1,0.76
14,C/C(=N\NC(=O)CN(c1ccccc1)S(C)(=O)=O)c1ccccc1O,-3.69
15,Cc1cc(OC(C)C(=O)NCC2CCCO2)cc(C)c1Cl (stereo not given),11.1
16,CCn1cnc2sc(C(=O)N3CCN(c4ccc(OC)cc4)CC3)c(C)c2c1=O,-8.96
17,CCn1cnc2sc(C(=O)O)c(C)c2c1=O,-6.99
18,Cc1ccc(-n2[nH]c(C)c(C=Nc3ccc(S(=O)(=O)Nc4nc(C)cc(C)n4)cc3)c2=O)c(C)c1,-3.23
19,Cc1[nH]n(-c2ccc(Br)cc2)c(=O)c1C=Nc1ccc(S(=O)(=O)Nc2nccs2)cc1,68.2
20,C[C@H](CO)N1C[C@H](C)[C@@H](CN(C)C)Oc2c(NS(=O)(=O)c3ccccc3)cccc2C1=O,0.58
21,O=C(NC1CC1)C1CCN(C2CCN(C(=O)/C=C/c3cccs3)CC2)CC1,-5.63
22,O=C(CNC(=O)c1cccs1)OCc1ccc(Br)cc1,-2.09
23,O=C(CCC(=O)N(c1ccc(F)cc1)C(C(=O)NC1CCCC1)c1ccncc1)Nc1cccnc1 (stereo not given),-10.1
24,CC(=O)Nc1ccc(C(=O)CN2C(=O)NC3(CCOc4ccccc43)C2=O)c(F)c1 (stereo not given),-3.12

row,SMILES,inhibition [%]
1,CCCNC(=O)CCn1c(=S)oc2ccccc21,2.75
2,CCCCOC(=O)CCn1c(=S)oc2ccccc21,23.9
3,Cc1ccc(Cl)cc1-n1c(O)c(C=NCCCN2CCOCC2)c(=O)[nH]c1=O,-2.44
4,COc1ccc(C2=CN(Cc3ccccc3)C(c3ccccc3)CC2=O)cc1 (stereo not given),-2.25
5,Cc1cc(C)c(NC(=O)c2cc3c(nc4sccn43)s2)c(C)c1,-18.3
6,CCN(C(=O)COC(=O)c1[nH]c(C)c(C(C)=O)c1C)C1CCS(=O)(=O)C1 (stereo not given),-10.7
7,CCn1c2ccccc2c2cc(NC(=O)c3ccc([N+](=O)[O-])cc3)ccc21,9.29
8,O=C(Nc1ccc(N2CCOCC2)cc1)c1ccc([N+](=O)[O-])cc1,1.26
9,CN(C)c1ccc(NC(=O)c2cn(-c3ccccc3)nc2-c2cccs2)cc1,-2.85
10,CCN(CC)CCNC(=O)c1cn(-c2ccccc2)nc1-c1cccs1,5.6
11,Cc1oc(-c2cccc(Cl)c2)nc1CSc1nc2c(c(=O)[nH]1)CCC2,-10.8
12,Cn1c(-c2ccccc2)cnc1NCc1cc(Cl)ccc1O,10.7
13,Cn1c(-c2cccc(Br)c2)cnc1NCc1ccccc1O,42.5
14,Cc1ccc(N/C=C/c2onc(C)c2[N+](=O)[O-])cc1,-2.82
15,Cc1cccc(C)c1N/C=C/c1onc(C)c1[N+](=O)[O-],-4.35
16,COc1ccc(NC(=O)c2ccco2)cn1,-3.96
17,Cn1ccnc1SCC(=O)Nc1ccc(Cl)cn1,-1.74
18,CCCCn1c(SCc2c(C)noc2C)nc2cc(S(N)(=O)=O)ccc21,-4.65
19,CCCCn1c(SCc2nc3ccccc3s2)nc2cc(S(N)(=O)=O)ccc21,1.21
20,Cc1ccc(C)c(NC(=O)c2c(Cl)nc3ccccn23)c1,10.7
21,O=[N+]([O-])c1cccc(-c2nc(-c3ccncc3)no2)c1,-2
22,Brc1ccc(-c2nc(-c3ccncc3)no2)cc1,1.44
23,O=[N+]([O-])c1ccc(-c2nc(-c3ccncc3)no2)cc1,7.86
24,Cc1ccc(-c2nc(-c3ccncc3)no2)cc1,-14.2

row,SMILES,inhibition [%]
1,CCn1ccc(C(=O)Nc2ccc3c(c2)CCC3)n1,-10.2
2,COc1ccc(/C=N/n2c(C)nc3ccccc3c2=O)cc1OC,7.03
3,NC(=O)c1ccc(NC(=S)NCc2ccco2)cc1,-0.21
4,O=C(NNC(=O)C12CC3CC(CC(C3)C1)C2)c1cnccn1,-6.86
5,O=C(NNC(=O)C12CC3CC(CC(C3)C1)C2)c1ccncc1,2.26
6,COc1ccc(CCOC(=O)c2ccc(NC(=O)CC#N)cc2)cc1,-3.16
7,Cc1c(C(=O)NCCCN2CCCC2=O)oc2c(Cl)cccc12,-3.89
8,CC(=O)C1=C(C)Nc2ncnn2C1c1ccc(Br)cc1 (stereo not given),2.48
9,Cc1nn(CC(=O)Nc2c(C)n(C)n(-c3ccccc3)c2=O)c(C)c1[N+](=O)[O-],-2.07
10,COc1ccc(NC(=O)CCC(=O)N(Cc2ccc(OC)c(OC)c2)c2nccs2)c(OC)c1,-1.87
11,O=c1nc(-c2ccccc2)c2ccccc2[nH]1,-8.68
12,O=c1cc(-c2ccccc2)[nH]c2ccccc12,3.78
13,c1cc2c(cc1C1CCCCC1)c1c3n2CCN=C3CCC1,-6.21
14,Cc1ccc2c(c1)c1c(n2C)C(=O)CCC1,-12
15,COc1cccc(OCC(=O)Nc2c3c(nn2-c2ccccc2)CS(=O)(=O)C3)c1,4.27
16,Cc1ccc(/C=N/NC(=O)Cc2cccn2C)s1,4.27
17,COC(=O)C1=C(C)Nc2c(c(=O)n(C)c(=O)n2C)C1c1cccs1 (stereo not given),-11.8
18,Cc1noc(C)c1C(=O)OCC(=O)Nc1cc(Cl)ccc1Oc1ccccc1,2.51
19,Cc1ccc(N(CC(=O)Nc2cccc(Cl)c2C)S(C)(=O)=O)cc1,7.2
20,O=C(Cc1cccc(NC(=O)C2CCCN(C(=O)C3CCC3)C2)c1)Nc1cccc(C(=O)N2CCCC2)c1 (stereo not given),-9.14
21,Cc1cccc(C(=O)N2N=C(c3ccc(NS(C)(=O)=O)cc3)CC2c2cccs2)c1 (stereo not given),2.79
22,CS(=O)(=O)Nc1ccc(C2=NN(C(=O)c3ccccc3)C(c3cccs3)C2)cc1 (stereo not given),26.9
23,O=C(O)C(O)C(O)C(O)C(O)C(=O)O (stereo not given) (tested in a mixture with another compound),3.48
